# Data as given in ChEMBL document CHEMBL1201862, “PubChem BioAssay data set” (2004).
# The whole screen tested about 1,500 compounds, of which about 140 (9.3%) were called active. The rule behind the calls is not given here. The full list was thinned out, with actives kept by preference.
# Test: AlphaScreen signal interference with preloaded methylated product, dose response, artefact control for NSD2 inhibitor project, biochemical, cherry-picked samples (AID 1053174);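 note: actives lower the AlphaScreen signal from the preloaded product and count as artifacts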
row,Compound,AbsAC35
1,CCCCCCCSc1cc(OC)c(CCNC)cc1OC,14.6 µM (active)
2,CCCCN1C(=O)/C(=C/C=C/c2ccco2)C(=O)NC1=S,10.6 µM (active)
3,CN(c1ccc(O)cc1)c1ccc([N+](=O)[O-])c2nonc12,15.7 µM (active)
4,CCN(CC)c1ccc(CN2CC=C(c3ccc(F)cc3)CC2)cc1,15.3 µM (active)
5,OCC[n+]1c2ccccc2nc2ccc(N3CCOCC3)cc21,15.8 µM (active)
6,CN(C)c1ccc(CN2CC=C(c3ccc(F)cc3)CC2)cc1,15.5 µM (active)
7,CN(C)c1ccc(/C=C/c2cc[n+](C)c3ccccc23)cc1,10.6 µM (active)
8,N/C(=N\N=C/c1ccc(-c2ccc(O)c(C(=O)O)c2)o1)N[N+](=O)[O-],19.7 µM (active)
9,CC[n+]1c(-c2ccccc2)c2cc(N)ccc2c2ccc(N)cc21,21.9 µM (active)
